Reference: PubChem BioAssay (NCATS)
Results filed as inconclusive are left out. Where a call stands in place of a potency, no number is given. A number with no mark means an inactive call. Activity calls are given as the source filed them. Calls follow the shape of the dose curve; as a rule, active = well fitted inhibition curve with a large enough effect; inconclusive = small, poorly fitted or top-dose-only effect; inactive = flat fitted curve, though single readings scatter.

The compounds below were run against Phospholipid hydroperoxide glutathione peroxidase GPX4 (Homo sapiens) (UniProt P36969) (assay: Primary qHTS Assay for Inhibitors of Recombinant Selenoprotein Glutathione Peroxidase 4 (GPX4) (AID 1845192; also: nearly all actives have a fitted effect of over 65% in size)). Settings: recombinant GPX4, GR-coupled NADPH fluorescence, 15 min; series mostly up to 50 µM; activity change, negative = inhibition: at the top concentration.
Chain of Phospholipid hydroperoxide glutathione peroxidase GPX4 (Homo sapiens) (P36969 whole entry, looked up): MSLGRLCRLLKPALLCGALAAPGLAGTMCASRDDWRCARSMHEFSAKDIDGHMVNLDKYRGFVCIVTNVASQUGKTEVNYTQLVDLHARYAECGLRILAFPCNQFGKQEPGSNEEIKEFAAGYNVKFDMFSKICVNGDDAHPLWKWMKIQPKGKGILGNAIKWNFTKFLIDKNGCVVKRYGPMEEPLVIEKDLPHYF
Method in brief: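 qHTS, GR-coupled: GPX4 200 nM + cpd 30 min RT → GSH 1 mM, NADPH 0.5 mM, GR 100 nM → CHP 0.5 mM start; fluor 340/450 at t0 and t15 min; no-enzyme wells as control.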
With O=S1(=O)OC(c2ccc(O)cc2)(c2ccc(O)cc2)c2ccccc21 the “outcome” value was “inactive”.
With COc1ccc(-c2cc(=O)c3c(O)cc(O[C@@H]4O[C@H](CO[C@@H]5O[C@@H](C)[C@H](O)[C@@H](O)[C@H]5O)[C@@H](O)[C@H](O)[C@H]4O)cc3o2)cc1O the “activity change, negative = inhibition” value was -10.1%.
For COc1ccc(C(=O)NCc2ccc(OCCN(C)C)cc2)cc1OC, the “outcome” value was “inactive”.
CN[C@@H]1[C@@H](O)[C@@H](O[C@@H]2[C@H](O)[C@H](O[C@H]3OC(CN)=CC[C@H]3N)[C@@H](N)C[C@H]2N)OCC1(C)O (stereo partly drawn) was tested, and the “outcome” value was “inactive”.
CCOc1cc(NC(C)=O)ccc1C(=O)OC was tested, and the “activity change, negative = inhibition” value was 0.92%.
For O=C(O)CCC(=O)O, the “activity change, negative = inhibition” value was 4.4%.
For CCOC(=O)OC(C)OC(=O)[C@@H]1N2C(=O)[C@@H](NC(=O)[C@H](N)c3ccccc3)[C@H]2SC1(C)C (stereo partly drawn), the “activity change, negative = inhibition” value was -16.5%.
With C=CCNC(N)=S the “activity change, negative = inhibition” value was 2.67%.
With Cc1c(N(C)C)c(=O)n(-c2ccccc2)n1C the “outcome” value was “inactive”.
In the case of O[C@@H]1CO[C@H]2[C@@H]1OC[C@@H]2O, the “activity change, negative = inhibition” value is reported as 1.74%.
In the case of O=C(c1ccccc1)C(O)c1ccccc1 (stereo not drawn), the “outcome” value is reported as “inactive”.
In the case of O=C(NCC(O)CO)c1c(I)c(C(=O)NCC(O)CO)c(I)c(N(CCO)C(=O)CO)c1I (stereo not drawn), the “activity change, negative = inhibition” value is reported as -19.9%.
In the case of NCC1CCC(C(=O)Oc2ccc(CCC(=O)O)cc2)CC1 (stereo not drawn), the “activity change, negative = inhibition” value is reported as 3.17%.
NS(=O)(=O)c1cc(-c2nn[nH]n2)c(NCc2cccs2)cc1Cl was tested, and the “outcome” value was “inactive”.
With CCOc1ccccc1O[C@H](c1ccccc1)[C@H]1CNCCO1 the “outcome” value was “inactive”.
With CCCCOC(=O)c1ccc(N)cc1 the “activity change, negative = inhibition” value was -8.35%.
O=c1[nH]c(=O)n([C@H]2C[C@H](O)[C@@H](CO)O2)cc1I was tested, and the Potency was “inactive”.
For CC(=O)N[C@H]1[C@H]([C@H](O)[C@H](O)CO)OC(C(=O)O)=C[C@@H]1N=C(N)N, the “outcome” value was “inactive”.
